The source of these data is PubChem BioAssay.

Molecules are shown by their SMILES. Calls of active or inactive are those of the source.

Experiment [1] relates to Plasmodium falciparum Sir2 (PF13_0152, Sir2A). Put plainly: Plasmodium falciparum Sir2A binding compounds – biochemical, small-molecule microarray, 635 nm fluorescence, primary screen (AID 1098).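 Further: score merges spot fluorescence intensity with its signal-to-noise ratio.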 The following applies: fluorescence 635 nm, higher = more signal.
Experiment [2] is described as follows: probe aDKK1 binding to arrayed compounds – biochemical, biotinylated probe, 635/667 nm fluorescence, primary screen (AID 1099).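 Further: score merges 667nm spot fluorescence with signal to noise across triplicate slides.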 To be noted: small-molecule microarray, higher = more signal.
A short description of experiment [3]: probe aCHRDL2 binding to arrayed compounds – biochemical, biotinylated probe, 635/667 nm fluorescence, primary screen (AID 1100). To be noted: small-molecule microarray, higher = more signal.
The nature of experiment [4]: change in splice reporter luminescence, either direction, cell-based, HEK293, spliceosome inhibition project, primary screen (AID 1101).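 Further: HEK293 cells carrying a splicing-competent luciferase reporter gene; test concentration not given here.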 To be noted: HEK293 splicing luciferase reporter, 24 h, higher = more signal, called active from +8 up or from −8 down. For orientation: A reporter such as luciferase makes a cellular process visible.
Experiment [5] addresses Fibroblast growth factor 10 (Homo sapiens) (UniProt O15520). The experiment is described as follows: compounds binding fibroblast growth factor 10 – biochemical, small-molecule microarray, 635 nm fluorescence, primary screen (AID 1102). The following applies: FGF10 binding, fluorescence 635 nm, higher = more signal.
In experiment [6] the test system is glycogen synthase kinase-3 (GSK3A per assay name; protocol says GSK3B). The experiment is described as follows: compounds binding glycogen synthase kinase-3 – biochemical, small-molecule microarray, 635 nm fluorescence, GSK3A, primary screen (AID 1103). Further: the record names both GSK3A and GSK3B. The following applies: fluorescence 635 nm, higher = more signal.
Experiment [7] deals with Epidermal growth factor receptor (Homo sapiens) (UniProt P00533). Put plainly: compounds binding epidermal growth factor receptor – biochemical, small-molecule microarray, 635 nm fluorescence, primary screen (AID 1104).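 Further: score merges 667 nm emission intensity with spot signal to noise over triplicate slides.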 To be noted: EGFR binding, higher = more signal.
Epidermal growth factor receptor (Homo sapiens), sequence (P00533 whole entry, looked up): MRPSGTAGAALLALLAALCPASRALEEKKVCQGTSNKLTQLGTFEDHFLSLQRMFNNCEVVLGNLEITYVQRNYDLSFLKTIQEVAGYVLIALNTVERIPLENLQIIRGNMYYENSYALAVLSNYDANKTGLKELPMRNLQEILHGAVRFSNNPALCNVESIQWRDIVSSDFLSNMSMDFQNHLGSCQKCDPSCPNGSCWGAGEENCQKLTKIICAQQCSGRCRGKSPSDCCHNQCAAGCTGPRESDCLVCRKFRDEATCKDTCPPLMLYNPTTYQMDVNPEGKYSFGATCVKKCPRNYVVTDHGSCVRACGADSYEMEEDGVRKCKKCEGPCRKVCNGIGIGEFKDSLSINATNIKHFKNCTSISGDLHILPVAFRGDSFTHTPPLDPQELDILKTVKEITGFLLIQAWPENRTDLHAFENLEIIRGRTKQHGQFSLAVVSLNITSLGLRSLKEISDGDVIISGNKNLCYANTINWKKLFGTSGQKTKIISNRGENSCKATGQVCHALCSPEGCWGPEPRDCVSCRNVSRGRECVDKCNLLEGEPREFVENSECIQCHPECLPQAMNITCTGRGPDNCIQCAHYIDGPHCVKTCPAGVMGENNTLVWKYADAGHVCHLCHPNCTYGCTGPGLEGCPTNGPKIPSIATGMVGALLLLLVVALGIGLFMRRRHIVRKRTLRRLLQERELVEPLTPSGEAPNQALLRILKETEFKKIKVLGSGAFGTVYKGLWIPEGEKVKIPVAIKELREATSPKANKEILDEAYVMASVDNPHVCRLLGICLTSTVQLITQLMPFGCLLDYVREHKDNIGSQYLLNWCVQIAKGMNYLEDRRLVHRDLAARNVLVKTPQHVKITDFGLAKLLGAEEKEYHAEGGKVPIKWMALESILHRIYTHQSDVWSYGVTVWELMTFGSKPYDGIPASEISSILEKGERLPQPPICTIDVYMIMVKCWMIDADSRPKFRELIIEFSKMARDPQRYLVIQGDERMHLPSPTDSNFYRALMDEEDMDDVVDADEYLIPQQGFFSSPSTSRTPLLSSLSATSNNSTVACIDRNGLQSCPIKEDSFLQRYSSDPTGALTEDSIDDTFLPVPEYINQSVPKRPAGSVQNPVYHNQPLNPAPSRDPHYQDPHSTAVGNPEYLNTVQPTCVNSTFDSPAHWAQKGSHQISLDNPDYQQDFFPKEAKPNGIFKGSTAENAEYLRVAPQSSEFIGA
Experiment [8] deals with Follistatin-related protein 3 (Homo sapiens) (UniProt O95633). The experiment is described as follows: compounds binding follistatin-related protein 3 – biochemical, small-molecule microarray, 635 nm fluorescence, primary screen (AID 1105).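 Further: score merges emission near 667 nm and signal to noise per printed spot across three slides.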 To be noted: FSTL3 binding, higher = more signal.
Follistatin-related protein 3 (Homo sapiens), sequence (O95633 whole entry, looked up): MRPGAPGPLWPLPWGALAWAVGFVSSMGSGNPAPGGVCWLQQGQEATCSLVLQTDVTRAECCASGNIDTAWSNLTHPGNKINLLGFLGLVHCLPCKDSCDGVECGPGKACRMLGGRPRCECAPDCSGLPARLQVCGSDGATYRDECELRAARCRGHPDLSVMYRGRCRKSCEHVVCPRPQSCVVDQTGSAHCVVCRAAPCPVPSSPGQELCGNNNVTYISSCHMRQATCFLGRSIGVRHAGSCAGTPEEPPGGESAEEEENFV
In experiment [9] the target is Dickkopf-related protein 1 (Homo sapiens) (UniProt O94907). The experiment is described as follows: small molecules binding DKK1 protein – biochemical, small-molecule microarray, 635 nm fluorescence scan, primary screen (AID 1106).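 Further: score merges emission near 667 nm with signal to noise over three replicate slides.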 To be noted: higher = more signal.
Dickkopf-related protein 1 (Homo sapiens), sequence (O94907 whole entry, looked up): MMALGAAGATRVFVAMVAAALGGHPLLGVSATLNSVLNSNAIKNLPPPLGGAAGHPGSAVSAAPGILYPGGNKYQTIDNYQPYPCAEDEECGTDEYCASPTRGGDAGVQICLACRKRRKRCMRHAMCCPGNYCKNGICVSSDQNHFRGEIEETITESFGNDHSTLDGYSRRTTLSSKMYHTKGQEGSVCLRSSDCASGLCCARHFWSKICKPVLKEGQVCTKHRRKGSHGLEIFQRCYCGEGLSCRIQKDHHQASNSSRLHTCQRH
In experiment [10] the test system is Inhibin beta A chain (activin A). Put plainly: small molecules binding activin A – biochemical, small-molecule microarray, 635 nm fluorescence scan, primary screen (AID 1107).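 Further: mouse activin A protein probed at 4.33 µg/mL on printed slides; score merges bound-protein fluorescence near 667 nm with spot signal-to-noise.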 The following applies: INHBA, higher = more signal.
For experiment [11], the system named is Human papillomavirus type 1a protein E7 (residues 44-93). The experiment is described as follows: small molecules binding HPV E7 44-93 – biochemical, small-molecule microarray, residues 44-93, 635 nm fluorescence, primary screen (AID 1108).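 Further: E7 fragment applied at 1 µg/mL in TBST for 1 h at 4 C; score combines spot fluorescence with its signal to noise ratio.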 The following applies: fluorescence 635 nm, higher = more signal.
Experiment [12] can be described thus: hepatitis C replication reporter changes, two-sided – Huh7 cells, luciferase reporter, HCV replication inhibitor project, primary screen (AID 1109).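 Further: huh7 hepatoma cells harbouring a luciferase neomycin HCV replicon reporter; luciferase luminescence as measure of HCV replicon replication; test concentration not given here.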 To be noted: Huh7 HCV replicon luciferase reporter, 48 h; higher = more signal.
Experiment [13] concerns the target Left-right determination factor 2 (Homo sapiens) (UniProt O00292). Put plainly: small molecules binding LEFTY2 protein – biochemical, small-molecule microarray, 635 nm fluorescence scan, primary screen (AID 1110). The following applies: higher = more signal.
In experiment [14] the target is Calmodulin-1 (Homo sapiens) (UniProt P0DP23). Put plainly: small molecules binding calmodulin-1 with EGTA – biochemical, small-molecule microarray, Cy5-labelled CALM1, profiling panel (AID 1111).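 Further: labelled calmodulin applied in Tris saline Tween buffer holding calcium plus EGTA and DTT.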 The following applies: Cy5-CALM1 binding fluorescence, higher = more signal.
The target is the same in experiment [15]. Put plainly: small molecules binding Ca-loaded calmodulin-1 – biochemical, small-molecule microarray, Cy5-labelled CALM1, plus calcium, artefact control for SMM control-protein annotation, profiling panel (AID 1112).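 Further: score merges spot fluorescence with signal to noise from triplicate slides.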 The following applies: Cy5-CALM1 binding fluorescence, higher = more signal.
Experiment [16] can be described thus: probe aWnt5a binding to arrayed compounds – biochemical, biotinylated probe, 635/667 nm fluorescence, primary screen (AID 1113).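 Further: score merges 667 nm fluorescence intensity with signal-to-noise per printed feature.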 The following applies: small-molecule microarray, higher = more signal.
Experiment [17] is described as follows: probe aShh binding to arrayed compounds – biochemical, biotinylated probe, 635/667 nm fluorescence, primary screen (AID 1114).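 Further: probe is biotin-labelled aShh protein from a stem cell growth factor screen; measures binding of labelled protein to compounds printed on the slide; score merges feature fluorescence at 667 nm with signal-to-noise.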 The following applies: small-molecule microarray, higher = more signal.
The nature of experiment [18]: probe aNog binding to arrayed compounds – biochemical, biotinylated probe, 635/667 nm fluorescence, primary screen (AID 1115).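 Further: probe is biotinylated aNog protein used at 0.15 µg/mL for 1 h at 4 C; z-score combines 667 nm fluorescence of each spot with its signal to noise.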 The following applies: small-molecule microarray, higher = more signal.
Experiment [19] concerns the target Torsin-1A-interacting protein 1 (Homo sapiens) (UniProt Q5JTV8). Put plainly: compound microarray binding of lysate hLAP1 – cell lysate, small-molecule microarray, COS7 lysate, 635/667 nm fluorescence, primary screen (AID 1116). To be noted: 635 nm fluorescence, higher = more signal.
In experiment [20] the target is Alpha-bungarotoxin (Bungarus multicinctus) (UniProt P60615). Put plainly: compounds binding labelled alpha-BTX control protein – biochemical, small-molecule microarray, Alexa647 label, 635/667 nm fluorescence, artefact control for SMM control protein annotation, profiling panel (AID 1117). The following applies: alpha-BTX-A647 binding fluorescence, higher = more signal.
Alpha-bungarotoxin (Bungarus multicinctus), sequence (P60615 whole entry, looked up): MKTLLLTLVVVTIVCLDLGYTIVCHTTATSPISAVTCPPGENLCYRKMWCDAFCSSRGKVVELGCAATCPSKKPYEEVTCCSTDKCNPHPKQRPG

Torsin-1A-interacting protein 1 (Homo sapiens), sequence (Q5JTV8 whole entry, looked up): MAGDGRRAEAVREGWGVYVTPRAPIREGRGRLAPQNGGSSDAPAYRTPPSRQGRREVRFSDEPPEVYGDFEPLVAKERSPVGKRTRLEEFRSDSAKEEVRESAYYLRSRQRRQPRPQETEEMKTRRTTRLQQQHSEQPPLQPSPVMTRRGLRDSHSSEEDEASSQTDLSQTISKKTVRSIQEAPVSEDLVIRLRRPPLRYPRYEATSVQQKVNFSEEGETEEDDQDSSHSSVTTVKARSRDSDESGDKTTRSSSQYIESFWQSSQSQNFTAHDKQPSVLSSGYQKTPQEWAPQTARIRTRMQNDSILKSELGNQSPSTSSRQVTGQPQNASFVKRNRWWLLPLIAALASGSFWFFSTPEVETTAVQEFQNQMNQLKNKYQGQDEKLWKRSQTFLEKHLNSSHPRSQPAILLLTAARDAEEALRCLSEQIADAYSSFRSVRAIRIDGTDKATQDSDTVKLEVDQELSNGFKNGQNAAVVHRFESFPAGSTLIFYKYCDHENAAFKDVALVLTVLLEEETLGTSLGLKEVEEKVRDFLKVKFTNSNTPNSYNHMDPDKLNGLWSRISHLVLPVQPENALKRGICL
Fibroblast growth factor 10 (Homo sapiens), sequence (O15520 whole entry, looked up): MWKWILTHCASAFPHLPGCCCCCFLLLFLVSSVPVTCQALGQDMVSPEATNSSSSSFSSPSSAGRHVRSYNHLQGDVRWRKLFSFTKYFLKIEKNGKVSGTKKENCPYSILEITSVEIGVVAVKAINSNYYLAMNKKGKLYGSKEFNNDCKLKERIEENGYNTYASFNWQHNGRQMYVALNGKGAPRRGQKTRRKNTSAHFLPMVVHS
Left-right determination factor 2 (Homo sapiens), sequence (O00292 whole entry, looked up): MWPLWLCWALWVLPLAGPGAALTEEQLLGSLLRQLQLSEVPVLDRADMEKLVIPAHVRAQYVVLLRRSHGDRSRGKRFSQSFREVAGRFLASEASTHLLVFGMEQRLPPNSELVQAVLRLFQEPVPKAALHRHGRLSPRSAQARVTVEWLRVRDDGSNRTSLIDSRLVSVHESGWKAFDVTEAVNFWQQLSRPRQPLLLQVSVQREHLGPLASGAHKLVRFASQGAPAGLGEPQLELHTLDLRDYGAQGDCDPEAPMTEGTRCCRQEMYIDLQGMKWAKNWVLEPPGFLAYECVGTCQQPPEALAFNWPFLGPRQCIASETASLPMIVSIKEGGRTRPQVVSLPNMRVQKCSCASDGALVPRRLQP

Take `COc1ccc(OC[C@H]2Cc3c(-c4ccccc4)nc4c(c3CO2)CN(CCOc2ccccc2)CC4)cc1`: the composite z-score was 1.07 in experiment [1]; 0.521 in experiment [2]; -0.233 in [3]; 0.883 in [5]; 0.94 in [6]; 0.487 in experiment [7]. Also, the composite z-score was 1.03 in experiment [8]; 0.85 in experiment [9]; 0.726 in experiment [10]; 1.22 in experiment [11]; 0.722 in [13]; 0.59 in experiment [14]. For the same molecule, the composite z-score in experiment [15] was -0.243; in [16] it was -0.0399; in [17], 0.0815; in experiment [18], 0.0637; in experiment [19], 0.423; in experiment [20], 1.13. Also, the z-score in [4] was -1.47 (inactive); in experiment [12] it was -1.77.

In the case of `CC(C)NC(=O)[C@@]1(c2ccc([N+](=O)[O-])cc2)CC(=O)N(CC23CC4CC(CC(C4)C2)C3)[C@@H]1c1ccc(CO)cc1I`, the composite z-score turned out to be 0.504 in [1]; 0.921 in [2]; 0.197 in experiment [3]; 0.0738 in experiment [5]; 1.12 in experiment [6]; 0.353 in experiment [7]. For the same molecule, the composite z-score in experiment [8] came out at 0.252; in experiment [9], 0.208; in [10], 0.197; in experiment [11] it was 1.36; in experiment [13], 0.0161; in experiment [14], 0.613. In addition, the composite z-score is 0.273 in [15]; -0.0107 in [16]; 0.0796 in [17]; -0.41 in experiment [18]; 0.981 in experiment [19]; 0.442 in experiment [20]. The figures for the z-score in experiment [4] and in experiment [12] were 0.278 (inactive) and -3.4, respectively.

Consider `CCOC(=O)C1=CC[C@H]2C(=O)N(CC)C(=O)[C@@H]12`, for which the composite z-score in experiment [1] was 0.762; in [2], -0.146; in experiment [3] it was -0.242; in experiment [5], 1.07; in experiment [6], 0.947; in experiment [7] it was 0.0746. Besides, the composite z-score in experiment [8] was 0.933; in experiment [9] it was 0.0851; in [10] it was 0.666; in experiment [11], 1.19; in experiment [13] it was 0.444; in experiment [14], -0.322. For the same molecule, the composite z-score in experiment [15] was -0.485; in experiment [16] it was -0.0236; in experiment [17], 0.329; in experiment [18], -0.0184; in experiment [19] it was 0.184; in [20] it was 0.431. Besides, the z-score is -0.253 (inactive) in [4] and -2.13 in experiment [12].

For `CC(=O)OC[C@H]1O[C@H](CCON=C(C)CCC(=O)OC[C@H]2O[C@H](C#Cc3ccccc3)C=C[C@@H]2Oc2ccc(C)cc2)C=C[C@@H]1OC(C)=O`, the composite z-score was 0.825 in [1]; -0.304 in experiment [2]; -0.632 in experiment [3]; 0.167 in experiment [5]; -0.219 in experiment [6]; 0.259 in experiment [7]. Also, the composite z-score is 0.521 in experiment [8]; 0.495 in [9]; 0.659 in [10]; -0.187 in [11]; 0.977 in experiment [13]; -0.367 in [14]. Further, the composite z-score was -0.5 in experiment [15]; -0.131 in experiment [16]; -0.138 in experiment [17]; -0.423 in [18]; 0.245 in experiment [19]; 1.24 in experiment [20]. In addition, the z-score was -0.35 (inactive) in [4] and -0.0572 in experiment [12].

In the case of `CCN1C(=O)[C@H]2[C@H]3[C@H](O)C=CC(=O)[C@@H]3CC[C@H]2C1=O`, the composite z-score in [1] is 0.163; in experiment [2], -0.094; in [3], -0.484; in experiment [5], 0.402; in [6] it was 0.743; in experiment [7], 0.378. For the same molecule, the composite z-score in experiment [8] is 0.548; in [9], 0.444; in experiment [10] it was -0.114; in experiment [11] it was 0.907; in [13] it was 0.503; in experiment [14], 0.0903. Further, the composite z-score in [15] is -0.528; in experiment [16], -0.126; in experiment [17], -0.13; in experiment [18], 0.0658; in experiment [19] it was 0.694; in [20] it was 0.45. In addition, the z-score in [4] was 0.403 (inactive); in experiment [12] it was 0.305.
